Screens as filed in PubChem.
Shown are actives, neighbours in structure and some others; about 8.1% of the full set was active somewhere.
KB-V1 cytotox = qHTS assay for MDR1-selective chemotherapeutics: Primary screen using the drug-selected MDR subline cells KB-V1; KB-V1 MDR cells viability, CellTiter-Glo, 72 h; Potency, µM (series often up to 46.1 µM), usual class: cytotoxic; 400,000 compounds, 3.4% hits; AID 1347076, 2019; also: nearly all actives have a fitted effect of over 60% in size
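KB-V1 cells (P-gp-expressing MDR subline of KB-3-1) in phenol-red-free DMEM with 10% FBS were exposed to library compounds over a concentration series for 72 h at 37 degrees C. Viability read by CellTiter-Glo luminescence; concentration-effect curves fitted after normalization.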
MCF10A rereplic = A quantitative high throughput screen for small molecules that induce DNA re-replication in MCF 10a normal breast cells. MCF 10A DNA re-replication, Hoechst nuclear intensity, 48 h. 350,000 compounds, 2.9% hits. AID 624296, 2012. Potency, µM (series often up to 46.1 µM), usual class: activators; also: nearly all actives have a fitted effect of over 50% in size
KB-3-1 cytotox = qHTS assay for MDR1-selective chemotherapeutics: Primary screen using the parental adenocarcinoma cell KB-3-1; KB-3-1 viability, CellTiter-Glo ATP luminescence, 72 h; AID 1347075, 2019; Potency, µM (doses to about 46.1 µM), usual class: cytotoxic; 400,000 compounds, 1.4% hits; also: nearly all actives have a fitted effect of over 60% in size
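Screening of KB-3-1 cells (DMEM, 10% FBS, phenol-red free) ran from lowest to highest compound concentration; after 72 h at 37 °C viability was read luminescently and curves fitted.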
ELG1 repair inh = qHTS screen for small molecules that inhibit ELG1-dependent DNA repair in human embryonic kidney (HEK293T) cells expressing luciferase-tagged ELG1. HEK293T ELG1-luciferase reporter, luminescence, 16 h; DNA damage induced by 5-fluorouridine. Potency, µM (series often up to 46.1 µM), usual class: inhibitors. 330,000 compounds, 2.3% hits; also: nearly all actives have a fitted effect of over 55% in size
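Overnight (16 hr) co-exposure of 2,000 cells/well to 5-fluorouridine and compound at 37 °C preceded detection. Luciferase was quantified via ONE-Glo luminescence; loss of signal denotes inhibition.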
SW480 rereplic = A quantitative high throughput screen for small molecules that induce DNA re-replication in SW480 colon adenocarcinoma cells; 340,000 compounds, 1.8% hits; SW480 DNA re-replication, Hoechst DNA content imaging, 48 h; Potency, µM (highest dose often 46.1 µM), most hits filed as activators; AID 624297, 2012; also: nearly all actives have a fitted effect of over 55% in size
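Compounds, transferred as 23 nL by pin tool, were incubated with cells for 48 hr; DNA content per nucleus was then quantified by Hoechst staining and fluorescence plate imaging.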
Hits are given with their value; 0 = inactive; ? = inconclusive; - = no result given; [ ] = remark or other dose. Calls follow the shape of the dose curve; as a rule, active = well fitted curve in the direction sought with a large enough effect; inconclusive = small, poorly fitted or top-dose-only effect, or another doubt; inactive = no such curve, though single readings can be large; an effect the other way counts as inactive or inconclusive.

SMILES | KB-V1 cytotox | MCF10A rereplic | KB-3-1 cytotox | ELG1 repair inh | SW480 rereplic
COc1ccc(OC)c(CCNC(=O)Cn2nc(C)c3c(C)n(-c4ccc(C)cc4)nc3c2=O)c1 | 8.2µM | 0 | ? | ? | 0
Cc1cccc(C)c1OCCCN1CCCC1 | 0 | 0 | 0 | 0 | 0
Fc1ccc(-c2nc3c4ccccc4ccn3c2Cc2ccccc2)cc1 | 0 | - | 0 | - | -
CCc1nnc(NC(=O)CN2CCN(c3nc(-c4ccccc4)cs3)CC2)s1 | 20.6µM | ? | 0 | ? | ?
CCOC(=O)C1=C(O)/C(=C/c2cn(CC(=O)N3CCCC3)c3ccccc23)SC1=Nc1ccccc1 | 0 | 8.2µM | 14.6µM | 4.11µM | ?
COc1ccc(CN2[C@@H](CC(=O)O)c3ccccc3S2(=O)=O)cc1 | ? | 0 | 0 | - | 0
CN1CCN(C(=O)CSc2nc(-c3ccncc3)ccc2C#N)CC1 | 0 | 0 | 0 | 0 | 0
O=C(O)c1ccc(Nc2nc3ccc(Cl)cc3[nH]2)cc1 | 0 | 0 | 0 | 0 | 0
Cn1c2c(c(=O)[nH]c1=O)C(c1cccc(O)c1)C1=C(N2)c2ccccc2C1=O (stereo unspecified) | 0 | ? | 16µM | ? | 10µM
COc1ccc(S(=O)(=O)Nc2cccc(-c3ccc(N4CCCCC4)nn3)c2)cc1F | 0 | - | 0 | - | -
COc1ccc(NC(=O)C2COc3ccccc3O2)cc1S(=O)(=O)N1CCOCC1 (stereo unspecified) | 13µM | 0 | 0 | 0 | 0
CC(=O)Oc1ccc2nonc2c1OC(C)=O | 0 | - | ? | - | -
Cc1ccc(S(=O)(=O)[N-]c2nc3ccccc3nc2-n2cc[n+](Cc3ccccc3)c2)cc1 | 0 | ? | 0 | 0 | ?
COc1ccccc1-c1cc(C(=O)N/N=C/c2ccc(C)o2)c2ccccc2n1 | 0 | 0 | 0 | ? | ?
O=c1oc2ccccc2n1Cc1cccc(C(F)(F)F)c1 | 0 | 0 | 0 | - | 0
COC(=O)c1cccc(NC(=O)CSc2nc3cccnc3n2C)c1 | 18.4µM | 0 | 0 | 13µM | 0
Oc1ccc(-c2nc(-c3ccc(O)c(O)c3)cs2)cc1 | 2.1µM | ? | 0.52µM | ? | 1.5µM
CCOCCCNC(=O)c1ccc(C2SCC(=O)N2Cc2ccccc2)cc1 (stereo unspecified) | 5.8µM | 0 | 0 | 0 | 0
Cc1ccc(C(=O)COC(=O)c2cccc(NC(=O)c3ccc([N+](=O)[O-])cc3[N+](=O)[O-])c2)cc1 | 18µM | ? | ? | ? | 0
CC(=O)c1sc(N/N=C2\CC3CCC2(C)C3(C)C)nc1C (stereo unspecified) | ? | 21µM | 0 | 0 | 0
CC(=O)NS(=O)(=O)c1ccc(NC(=O)c2ccc3c(c2)NC(=O)CS3)cc1 | 0 | 0 | ? | 0 | 0
CCn1c(=O)n(CC)c2cc(S(N)(=O)=O)c(C)cc21 | 0 | 0 | 0 | 0 | 0
c1ccc(Cn2ncc3c(N4CCCCC4)ncnc32)cc1 | 0 | 0 | 0 | 0 | 0
N=c1n(CC(=O)c2ccc(Br)cc2)c2ccccc2n1Cc1ccccc1 | ? | 0 | ? | ? | 0
NS(=O)(=O)c1ccc(CNC(=O)c2ccc3ccccc3n2)cc1 | 0 | 0 | 0 | 0 | 0
SMILES | KB-V1 cytotox | MCF10A rereplic | KB-3-1 cytotox | ELG1 repair inh | SW480 rereplic
O=C(CN1CCN(c2ccccc2O)CC1)NC(c1ccccc1)c1ccccc1 | 4.1µM | 0 | 0 | ? | 0
Cc1nc(N2CCN(Cc3ccc(Cl)cc3)CC2)c2oc3ccccc3c2n1 | ? | ? | 0 | 18.3µM | 0
COC(=O)c1ccc(SCC(=O)N2CCC(C)CC2)c([N+](=O)[O-])c1 | 15µM | 0 | 0 | 0 | 0
CC(Sc1nnnn1C)C(=O)Nc1ccccc1 (stereo unspecified) | 0 | 0 | 0 | 0 | ?
O=C(Nc1ncccc1O)c1ccc(NS(=O)(=O)c2ccc3[nH]c(=O)[nH]c3c2)cc1 | 0 | 0 | ? | 0 | 16µM
O=C(NCC1COc2ccccc2O1)c1cc2ccccc2o1 (stereo unspecified) | 0 | 0 | 0 | ? | 0
CCOC(=O)c1c(C)n(C)c2ccc(OC)c(NC(=O)CCN3CCSCC3)c12 | 13µM | 0 | 0 | 0 | 0
Cc1cc(NC(=O)COC(=O)c2ccc(OC(F)(F)F)cc2)no1 | 0 | 0 | 0 | 0 | 0
COc1ccc(C(=O)c2ccc(Cl)c([N+](=O)[O-])c2)cc1 | ? | 3.7µM | 1.2µM | 0 | 0.82µM
O=C1CCCCc2sc(Br)c([N+](=O)[O-])c2N1 | 0 | ? | 0 | ? | 2.9µM
Cn1c(=O)c2c(nc(CN3CCN(Cc4ccccc4)CC3)n2CCN2CCOCC2)n(C)c1=O | 0 | 0 | 0 | 0 | 0
CN(C)CCCN(C(=O)CCc1ccccc1)c1nc2ccc(Br)cc2s1 | 23µM | ? | ? | 0 | 0
COc1ccccc1NC(=S)N=Nc1c(O)[nH]c2ccc(Br)cc12 | ? | ? | 2.3µM | ? | 0
O=C(NCCCCCCNC(=O)OCc1ccccc1)OCc1ccccc1 | 0 | 0 | 0 | - | 0
CCOc1ccccc1CNC(=O)c1nn(C)c2c1CS(=O)(=O)c1ccccc1-2 | 0 | ? | 0 | 16µM | 0
O=C(NCCO)c1cccc(Nc2nc(-c3ccccc3)c3cc(Cl)ccc3n2)c1 | 16µM | ? | 0 | ? | 16µM
O=C(O)c1[nH]c2ccccc2c1C=NCc1ccccc1Cl | 0 | ? | 0 | 0 | 0
O=C(CSc1nnc(-c2cnccn2)n1Cc1ccco1)Nc1ccc(Br)cc1 | 0 | 0 | 0 | - | 0
O=C(O)COc1ccccc1/C=C1\C(=O)Nc2ccc(Br)cc21 | 0 | 0 | 0 | 0 | 0
O=C(CCn1cnc(-c2ccccc2)c1-c1ccccc1)N/N=C/c1ccc(O)cc1 | 0 | ? | ? | ? | ?
O=C(C1CCCN(c2ncnc3c2nc2n3CCCCC2)C1)N1CCN(c2cccc(Cl)c2)CC1 (stereo unspecified) | 23µM | ? | ? | 8.2µM | 0
O=c1[nH]c(CN2CCN(c3ccc(O)cc3)CC2)nc2scc(-c3ccc(Cl)cc3)c12 | 0 | ? | ? | ? | 3.7µM
CCOC(=O)/C(=N\Nc1ccc(OC)cc1)c1csc(Nc2ccccc2)n1 | 0 | ? | 0 | 16.4µM | 0
CCCCn1nnc(NC(=O)COc2ccc(Cl)c(C)c2)n1 | 0 | 0 | 0 | 0 | 0
O=C(NC(=S)Nc1ccccc1N1CCCCC1)c1ccc(F)cc1Cl | ? | 0 | ? | 0 | 0
SMILES | KB-V1 cytotox | MCF10A rereplic | KB-3-1 cytotox | ELG1 repair inh | SW480 rereplic
COc1ccc(Oc2ccc(C(F)(F)F)cc2NC(=O)c2ccc(F)cc2)cc1 | 0 | 0 | 0 | 0 | 0
COc1ccccc1Nc1c2c(nc3ccc(NC(=O)c4cccc(F)c4)cc13)CCCC2 | 0 | - | 20.6µM | - | -
COc1cccc(-c2nnc(Nc3nc4c(F)cccc4s3)o2)c1 | 0 | 16.4µM | 0 | ? | 0
CCCCCC(O)C=CC1C(O)CC(O)C1CC=CCCCC(=O)O (stereo unspecified) | 0 | - | 0 | - | -
O=C(O)c1ccc(-c2nc(-c3ccccc3)c(-c3ccccc3)[nH]2)cc1 | ? | 16µM | 0 | 0 | 0
Cc1c(C(=O)NCc2ccco2)oc2c(F)cccc12 | 0 | 0 | 0 | 0 | 0
